Assay outcomes (PubChem BioAssay)
HT1080NT lethal: kills 2HG-producing HT-1080-NT fibrosarcoma cells | HT-1080-NT fibrosarcoma viability, CellTiter-Glo ATP luminescence, 48 h | Potency, µM (highest dose often 46.1 µM), inactives show at the top dose activity, negative = less viability, usual class: cytotoxic | 360,000 tested, 1.6% active | AID 686970;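 note: NT is the 2HG producing partner of a matched IDH1 knockdown line; 0% = DMSO-treated cells and -100% = media-only wells without cells; nearly all actives have a fitted effect of over 55% in size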
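Viability by CellTiter-Glo luminescence after 48 h compound exposure at 37C of HT-1080-NT cells (750/well, RPMI, 5% FBS). % activity scaled between DMSO wells and medium-only wells, then curve-fitted and categorized by curve class.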
HT1080 IDH1KD tx: kills HT-1080 cells with IDH1 knockdown | HT-1080 IDH1 knockdown viability, ATP luminescence, 48 h | Potency, µM (highest dose often 46.1 µM), without a hit: at the highest dose activity, negative = toxicity, usual class: cytotoxic | 360,000 tested, 2% active;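 note: 0% = DMSO wells and -100% = cell-free medium wells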
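Cytotoxicity counter-line: IDH1KD HT-1080, 48 h, CellTiter-Glo. Curves classed by r2, magnitude and activity.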
MCF10A rereplic: induces DNA re-replication in MCF 10a normal breast cells. MCF 10A DNA re-replication, Hoechst nuclear intensity, 48 h. Potency, µM (top dose mostly 46.1 µM), for inactives: top-dose activity, positive = re-replication, hits mostly activators. 350,000 tested, 2.9% active; note: % of control where 0% means no effect; nearly all actives have a fitted effect of over 50% in size
SW480 rereplic: DNA re-replication induction in SW480 cells | SW480 DNA re-replication, Hoechst DNA content imaging, 48 h | Potency, µM (titrated, usually from 46.1 µM), inactives show at the top dose re-replication activation, most hits filed as activators | 340,000 tested, 1.8% active | AID 624297; note: % of control where 0% means no effect; nearly all actives have a fitted effect of over 55% in size
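Image-based read-out: total Hoechst fluorescence of nuclei (405 nm excitation, 500-530 nm emission), with hits raising the fraction of high-intensity nuclei. SW480 colon cells incubated 48 hr with compounds at 37 C.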
KB-V1 cytotox: kills drug-selected multidrug resistant KB-V1 cells | Potency, µM (titrated, usually from 46.1 µM), usual class: cytotoxic | KB-V1 MDR cells viability, CellTiter-Glo, 72 h | 400,000 tested, 3.4% active; note: % is set by controls: 0 for no effect and ±100 for the full control effect; nearly all actives have a fitted effect of over 60% in size
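Cells of the MDR subline KB-V1 are plated, dosed with compound at multiple concentrations, and incubated 72 h at 37 degrees C; CellTiter-Glo is then added and luminescence read after 10 min.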
KB-3-1 cytotox: kills parental KB-3-1 adenocarcinoma cells. AID 1347075. KB-3-1 viability, CellTiter-Glo ATP luminescence, 72 h. Potency, µM (top dose mostly 46.1 µM), actives largely listed as cytotoxic. 400,000 tested, 1.4% active; note: % is set by controls: 0 for no effect and ±100 for the full control effect; nearly all actives have a fitted effect of over 60% in size
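Viability of parental KB-3-1 cells, measured by CellTiter-Glo luminescence, followed a 72 h incubation at 37 °C with pinned compounds in phenol-red-free DMEM containing 10% FBS.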
The depositor's hits bear a star; i = inactive; ? = inconclusive; . = no result given; ! = not active in a repeat; [ ] = another dose, or the depositor's remark. This is a sample that favours compounds with a hit; in the whole collection about 7.9% have one here. Calls come from the whole dose curve; as a rule, active = well fitted curve in the direction sought with a large enough effect; inconclusive = small, poorly fitted or top-dose-only effect, or another doubt; inactive = no such curve, though single readings can be large; an effect the other way counts as inactive or inconclusive. Potency is the fitted concentration of half-maximal effect.

SMILES	HT1080NT lethal	HT1080 IDH1KD tx	MCF10A rereplic	SW480 rereplic	KB-V1 cytotox	KB-3-1 cytotox
C(=N\Nc1nc2ccccc2s1)/c1cccs1	10µM*	11µM*	-3%	12%	?	i
COCc1nc2ccccc2n1Cc1cccc(C)c1	-3%	-3%	-1%	-6%	16µM*!	i
CC(=O)N(NC(N)=O)C(C)CC(=O)C1C(C)C=CCC1(C)C (stereo not given)	18%	14%	-1%	-11%	i	i
Cc1ccccc1OCC(=O)NNC(=S)NC(=O)c1ccco1	?	8.9µM*	14µM*	?	i	?
Cc1ccc(Sc2c(O)c3ccccc3n(C)c2=O)cc1	11%	14%	-1%	-270%	i	i
Cc1ccc2cc(CN(Cc3ccco3)C(=S)NCC3CCCO3)c(=O)[nH]c2c1C (stereo not given)	5%	7%	?	-4%	4.1µM*	i
C=C(C)C(=O)Nc1cccc(C2=NOC3(C2)C[C@H](C(N)=O)N(C(=O)CC#N)C3)c1 (stereo not given in full)	0%	5%	2%	-33%	i	i
CSc1ccccc1OCc1cc(C(=O)N2CCN(C3CCCC3)C(=O)C2)no1	-4%	-9%	1%	-3%	15µM*	i
CCOc1cnn(-c2ccccc2)c(=O)c1Cl	?	16µM*	26µM*	6%	i	i
O=C(O)c1ccccc1NS(=O)(=O)c1ccc(NN=Cc2ccccc2F)c([N+](=O)[O-])c1	-3%	0%	-1%	-3%	?	i
CC(=O)c1ccc2c(c1)Cc1cc(C(C)=O)ccc1-2	3%	1%	-4%	-3%	?	i
COc1ccc(S(=O)(=O)Nc2c(F)cccc2F)cc1	0%	-13%	-32%	-8%	i	i
Cc1cc(S(=O)(=O)N2CCCC2)ccc1OCC(=O)NC1CCCC1	6%	-7%	1%	0%	i	i
O=C(c1c(F)cccc1F)N1CCCC(c2nc(-c3ccc(Cl)cc3)no2)C1 (stereo not given)	-25%	-19%	?	-10%	?	18µM*
COc1ccc(-c2nnc(SCCOc3cccc(C)c3)n2N)cc1	-1%	-2%	6%	-10%	i	i
CCC1Oc2ccc(C)cc2N(Cc2cccc(C)c2)C1=O (stereo not given)	7%	2%	12µM*	-4%	i	i
COC(=O)c1cc(OC)c(OC)cc1NC(=O)CN1CCCCC1	26%	15%	16%	-4%	16µM*	i
CCOC(=O)c1c(C)nc(C)c(C(=O)OCC)c1-c1ccc(OC)cc1	15%	3%	-14%	-1%	i	i
Cc1ccc(S(=O)(=O)n2nccc2-c2c(-c3ccccc3)noc2C)cc1	?	?	12µM*	13µM*	?	?
CC(C)C(=O)Nc1cccc(NC(=O)c2cccc([N+](=O)[O-])c2)c1	9%	4%	-3%	0%	i	i
COc1ccc(CCNC(=O)Cc2ccc(OCc3ccccc3)c(OC)c2[N+](=O)[O-])cc1OCc1ccccc1	-1%	0%	?	-6%	2.6µM*	?
NC(=O)c1oc2ccccc2c1NC(=O)c1nc2ccccc2s1	19%	26%	12%	17%	i	i
O=C(Nc1ccc2nc3n(c(=O)c2c1)CCCC3)c1cc([N+](=O)[O-])ccc1F	-20%	?	15µM*	15µM*	16µM*	i
COc1ccc(-c2cccc(-c3nc4ccc(Cl)cn4c3NC3CCCCC3)c2)cc1	6%	1%	15µM*	?	i	?
CCCN(CCC)S(=O)(=O)c1ccc(C(=O)Nc2nc3c(s2)CCc2ccccc2-3)cc1	18µM*	?	-8%	21%	i	9.2µM*
SMILES	HT1080NT lethal	HT1080 IDH1KD tx	MCF10A rereplic	SW480 rereplic	KB-V1 cytotox	KB-3-1 cytotox
O=C(NCC1CCCO1)C1CCN(S(=O)(=O)c2cc(Cl)ccc2Cl)CC1 (stereo not given)	0%	7%	4%	-1%	i	i
O=S(=O)(CC(CN1CCCCC1)N1CCCCC1)c1ccc2ccccc2c1 (stereo not given)	?	?	?	?	?	6.5µM*
O=C(N=Nc1c(O)[nH]c2ccc(Br)cc12)c1ccccc1-n1cccc1	2.8µM*	2.2µM*	?	?	3.3µM*	5.2µM*
O=C(CN1CCN(S(=O)(=O)c2ccc(Br)cc2)CC1)N/N=C/c1ccc(Cl)c([N+](=O)[O-])c1	?	?	16µM*	1%	i	i
Fc1c(F)c(F)c(/C=N/NC(=S)Nc2cccnc2)c(F)c1F	?	16µM*	11µM*	?	i	i
Cc1ccccc1Cn1cc(NC(=O)CSc2nc3c(c(C(F)(F)F)n2)CCc2ccccc2-3)cn1	2%	6%	19%	17%	i	i
Cc1cccc(C)c1OCC(=O)N/N=C/c1ccc2c(c1)OCO2	15µM*	?	5.8µM*	?	5.2µM*	?
CCOc1ccc(C(=O)NCc2ccccc2)cc1Br	2%	0%	2%	70%	18µM*	i
N#Cc1ccsc1NC(=O)CN1CCN(S(=O)(=O)c2ccc3ccccc3c2)CC1	1%	0%	23%	-1%	6.5µM*	i
CC(C)[C@H](NC(=O)c1ccc([N+](=O)[O-])cc1Cl)C(=O)N1CCN(C/C=C/c2ccccc2)CC1	?	?	5%	25%	?	?
O=C(Nc1cc(F)cc(F)c1)c1ccc(NCCCN2CCCCCC2)c([N+](=O)[O-])c1	?	?	13%	?	?	i
O=C(c1ccccc1)c1coc2c1C(=O)c1ccccc1C2=O	16µM*	18µM*	?	2%	i	i
COc1ccc(-c2noc3c2-c2nc(-c4ccccc4C)sc2CC3)cc1	13µM*	?	?	21µM*	?	18µM*
CC12CC3CC(C)(C1)CC(C(=O)NCc1ccco1)(C3)C2	0%	1%	5%	-1%	i	i
CCCCOc1cccc(C(=O)NC(=S)Nc2cccnc2)c1	-3%	1%	3%	-6%	18µM*	i
c1ccc(-c2n[nH]c(-c3ccccn3)n2)nc1	-6%	?	5%	-6%	?	i
